High-throughput results: PubChem, several laboratories
CHOP inhibitor: blocks CHOP induction under ER stress | CHO-K1 CHOP-promoter luciferase, tunicamycin-induced, 15-18 h | inhibition, % at 10 µM | hit rate 3.8% among 220,000 | AID 2732;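 active = compounds that reduced the stress-induced luciferase reporter signal by more than about 70% of percent inhibition, limit read from the data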;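 also: 0% = tunicamycin plus vehicle and 100% = wells without tunicamycin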
Lmaj promast: inhibitors of Leishmania major promastigote growth; AID 1063; inhibition, % at 10 µM; hit rate 9% among 200,000; Leishmania major promastigotes, resazurin fluorescence viability; in the data active = inhibition above about 50%;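 also: promastigotes grown with compound for 44 hours at 28 °C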
WT yeast gro inh: growth inhibition of WT yeast, mitochondrial fusion screen. mitochondrial fusion phenotypic screen, WT strain. inhibition, % at 10 µM. hit rate 2.1% among 190,000. AID 1362; in the data active = inhibition above about 58%; tested in S. cerevisiae
Arbovirus anti: antivirals against arbovirus infection. arbovirus infection cell-based antiviral screen. inhibition, % at 10 µM. hit rate 0.37% among 200,000. AID 1251; in the data active = inhibition above about 30%
* hit, by the source's call; nt = no result given; ! = a repeat was not active. Compounds with a hit are over-represented: about 12% of the library has one in this group of screens.

SMILES	CHOP inhibitor	Lmaj promast	WT yeast gro inh	Arbovirus anti
O=C(CSc1nncs1)Nc1ccc(Cl)cn1	23	-6	-14	2
COc1ccc(N(Cc2cc3ccc(C)cc3[nH]c2=O)C(=O)C2CCCO2)cc1 (stereo not drawn)	11	nt	nt	nt
Cc1ccc(/C=N/N2CCOCC2)s1	11	-1	-13	3
CCc1cccc(CC)c1NC(=S)NCc1ccc2c(c1)OCO2	-1	60*	19	-1
CC(=O)c1cccc(Nc2cc(C)nc3ccccc23)c1	9	nt	nt	nt
COc1ccc(NC(=O)NCCc2cccc(Cl)c2)cc1OC	-12	49	-5	-17
CCn1nc(C(=O)O)c(=O)c2cc3c(cc21)OCO3	96*!	-5	-4	4
CN(/N=C\c1ccc(O)c(O)c1)c1nc(-c2ccccc2)cc(-c2ccccc2)n1	103*	100*	71*	-33
CC(C)Nc1nc(Oc2ccc(Cl)cc2Cl)cc(C(F)(F)F)n1	60	-3	38	1
CC(=O)Nc1ccc(NC(=O)c2ccc(-n3c(C)ccc3C)cc2)cc1	17	68*	-7	-10
CC(C)CC(c1nnnn1CC1CCCO1)N1CCN(c2cccc(Cl)c2)CC1 (stereo not drawn)	83*	20	-2	-8
CC(/C=C/c1ccccc1)=N/NC(=O)CNC(=O)c1ccccc1F	27	1	-1	-7
c1ccc(C2=NNC(=NCc3ccc4c(c3)OCO4)SC2)cc1	12	0	-10	-6
CCCCCCCNC(=O)c1ccc(N2CCC3(CC2)OCCO3)c([N+](=O)[O-])c1	50	94*	38	-27
CCOC(=O)n1cc(-c2cnc(CNC(=O)C(C)(c3ccccc3)c3ccccc3)o2)c2ccccc21	14	2	9	4
Cc1ccc(NC(=S)N2CCCN(Cc3ccc(F)cc3)C2)c(C)c1	2	89*	2	-1
Fc1ccc(NC(=S)N2CCN(C/C=C/c3ccccc3)CC2)c(F)c1	16	81*	23	8
CCOC(=O)N1CCN(S(=O)(=O)c2ccc3[nH]c(=O)oc3c2)CC1	-5	nt	nt	nt
Cc1ccc2oc(-c3cccc(NC(=S)NC(=O)/C=C/c4ccco4)c3)nc2c1	28	100*	-6	-13
CN(C)/N=C/c1ccc(OS(=O)(=O)c2ccccc2)cc1	-15	-2	14	-11
COc1ccc(OC)c(Nc2nc(-c3sc(NC(=O)C(C)(C)C)nc3C)cs2)c1	38	93*	-1	-14
CCNC(=S)NNC(=O)c1ccccn1	41	0	13	-18
COc1ccc(/C=N/NC(=O)c2cc(-c3ccc(C)cc3C)nc3ccccc23)cc1COC(C)=O	26	8	9	-7
C=CCn1c(N2CCN(c3ccc(OC)cc3)CC2)nc2c1c(=O)[nH]c(=O)n2C	-3	1	-5	2
COc1cc(N/N=C/c2ccc(N(C)C)cc2)ncn1	3	-1	7	-13
SMILES	CHOP inhibitor	Lmaj promast	WT yeast gro inh	Arbovirus anti
O=C(CCCN1C(=O)/C(=C/c2ccccc2Cl)SC1=S)NNC(=O)c1ccc(Cl)cc1Cl	95*	nt	nt	nt
O=C1CC(/C=C/c2ccccn2)=Nc2ccccc2N1	-41	82*	-11	-9
CCN(CC)c1ccc(/C=N/N2CCN(Cc3ccccc3)CC2)cc1	1	9	4	9
O=C(NCCC1=CCCCC1)C(=O)NCc1ccccc1	17	7	-7	0
Cc1ccc(C(O)(C(=O)NNc2ccccn2)c2ccc(C)cc2)cc1	28	-4	-6	-19
CCN1CCN(C(=S)Nc2cccc(C(F)(F)F)c2)CC1	22	60*	-7	6
COc1ccc(/C=N/NC(=O)c2c(C)nc3ccccn23)cc1[N+](=O)[O-]	-6	nt	nt	nt
COc1ccc2c(c1)CCc1c(C(=O)Nc3cc(C)n(Cc4ccc(Cl)cc4)n3)noc1-2	93*	-6	-3	-1
CC(C)(C)OC(=O)NNC(=O)Nc1ccccc1C(F)(F)F	-11	-2	-2	1
CN(C)CCCOC(=O)COc1ccc(C(C)(C)C)cc1	-19	0	-4	-7
COCCN1CCC(CNCc2c(C(=O)N3CCCCC3)nc3c(C)cccn23)C1 (stereo not drawn)	10	nt	nt	nt
CN[C@H](CC(C)C)C(=O)N[C@H]1C(=O)N[C@@H](CC(N)=O)C(=O)N[C@H]2C(=O)N[C@H]3C(=O)N[C@H](C(=O)N[C@H](C(=O)O)c4cc(O)cc(O)c4-c4cc3ccc4O)[C@H](O)c3ccc(c(Cl)c3)Oc3cc2cc(c3O[C@@H]2O[C@H](CO)[C@@H](O)[C@H](O)[C@H]2O[C@H]2C[C@](C)(N)[C@H](O)[C@H](C)O2)Oc2ccc(cc2Cl)[C@H]1O	2	nt	nt	nt
CC(C)c1nc(N2CCCC2)c(C#N)c2c1CCCC2	15	-4	70*	-5
COc1ccc(/C=C2\SC(=O)N(CC(=O)NCCC(C)C)C2=O)cc1OC	2	nt	nt	nt
